Shown is part of a subset that was picked to be rich in the strongest signals.
Columns and labels:
Assay in all cases: glycan array binding signal (z-score within array); higher = stronger binding
Conditions in all cases: glycan notation: IUPAC condensed, linker removed
[1] = target: Gal(b1-3)GalNAc(b1-4)[Neu5Gc(a2-3)]Gal(b1-4)Glc
Summary of the method: (§1)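 The binding signal is a Z-score computed within each array. Data were drawn from 3228 arrays in the Consortium for Functional Glycomics database, restricted to those with a known protein sequence. Scores were averaged over arrays of the same protein sequence at different concentrations or buffers, and over linkers, and negative values can be taken as non-binding.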

[2] = target: Neu(a2-3)Gal(b1-4)Glc
Summary of the method: as §1

[3] = target: Neu(a2-6)Gal(b1-4)Glc
Summary of the method: as §1

[4] = target: Neu5Ac(a2-3)Gal(b1-3)GalNAc(b1-4)Gal(b1-4)Glc
Summary of the method: as §1

[5] = target: Neu5Ac(a2-3)Gal(b1-3)GlcNAc(b1-3)[Fuc(a1-3)[Gal(b1-4)]GlcNAc(b1-6)]Gal(b1-4)Glc
Summary of the method: as §1

[6] = target: Neu5Ac(a2-3)Gal(b1-4)[Fuc(a1-3)]GlcNAc6S(b1-3)Gal(b1-4)Glc
Summary of the method: as §1

[7] = target: Neu5Ac(a2-3)Gal6S(b1-4)[Fuc(a1-3)]GlcNAc6S(b1-3)Gal(b1-4)Glc
Summary of the method: as §1

[8] = target: Neu5Ac(a2-6)Gal(b1-4)GlcNAc(b1-3)[Neu5Ac(a2-6)Gal(b1-4)GlcNAc(b1-6)]Gal(b1-4)Glc
Summary of the method: as §1

[9] = target: Neu5Ac(a2-9)Neu5Ac(a2-3)Gal(b1-4)Glc
Summary of the method: as §1

[10] = target: Neu5Gc(a2-3)Gal(b1-4)Glc
Summary of the method: as §1

[11] = target: Gal(b1-3)GalNAc(b1-4)Gal3S(b1-4)Glc
Summary of the method: as §1

[12] = target: Gal(b1-3)GalNAc(b1-4)[Neu5Ac(a2-3)]Gal(b1-4)Glc
Summary of the method: as §1

[13] = target: Gal(b1-3)[Neu5Ac(a2-6)]GalNAc(b1-4)Gal(b1-4)Glc
Summary of the method: as §1

[14] = target: Gal(b1-4)GlcNAc(b1-2)[Gal(b1-4)GlcNAc(b1-4)]Man(a1-3)[Gal(b1-4)GlcNAc(b1-2)Man(a1-6)]Man(b1-4)GlcNAc(b1-4)GlcNAc
Summary of the method: as §1

[15] = target: Gal(b1-4)GlcNAc(b1-3)Fuc
Summary of the method: as §1

[16] = target: Glc(a1-3)Glc
Summary of the method: as §1

[17] = target: Glc(a1-3)Glc(a1-3)Man(a1-2)Man(a1-2)Man(a1-3)[Man(a1-3)[Man(a1-6)]Man(a1-6)]Man(b1-4)GlcNAc
Summary of the method: as §1

[18] = target: Glc(a1-6)Glc(a1-6)Glc(a1-6)Glc(a1-6)Glc
Summary of the method: as §1

[19] = target: Glc(a1-6)Glc(a1-6)Glc(a1-6)Glc(a1-6)Glc(a1-6)Glc(a1-6)Glc(a1-6)Glc(a1-6)Glc
Summary of the method: as §1

[20] = target: Glc(b1-2)Glc
Summary of the method: as §1

[21] = target: Glc(b1-3)Glc(b1-3)Glc(b1-3)Glc(b1-3)Glc(b1-3)Glc(b1-3)Glc(b1-3)Glc(b1-3)Glc(b1-3)Glc(b1-3)Glc
Summary of the method: as §1

[22] = target: Glc(b1-4)Glc(b1-4)Glc(b1-4)Glc(b1-4)Glc(b1-4)Glc(b1-4)Glc
Summary of the method: as §1

[23] = target: Glc(b1-4)Glc(b1-4)Glc(b1-4)Glc(b1-4)Glc(b1-4)Glc(b1-4)Glc(b1-4)Glc(b1-4)Glc
Summary of the method: as §1

[24] = target: Glc(b1-6)Glc(b1-6)Glc(b1-6)Glc
Summary of the method: as §1

[25] = target: GlcA(b1-3)GlcNAc(b1-4)GlcA(b1-3)GlcNAc(b1-4)GlcA(b1-3)GlcNAc(b1-4)GlcA(b1-3)GlcNAc(b1-4)GlcA(b1-3)GlcNAc(b1-4)GlcA(b1-3)GlcNAc(b1-4)GlcA(b1-3)GlcNAc
Summary of the method: as §1

[26] = target: GlcNAc(a1-4)Gal
Summary of the method: as §1

[27] = target: GlcNAc(b1-2)Man
Summary of the method: as §1

[28] = target: GlcNAc(b1-4)GlcNAc
Summary of the method: as §1

[29] = target: Man(a1-2)Man(a1-2)Man(a1-3)[Man(a1-2)Man(a1-3)[Man(a1-2)Man(a1-6)]Man(a1-6)]Man(b1-4)GlcNAc(b1-4)GlcNAc
Summary of the method: as §1

[30] = target: Man(a1-3)[Man(a1-6)]Man
Summary of the method: as §1

[31] = target: Neu5Ac(a2-3)Gal
Summary of the method: as §1

[32] = target: Neu5Ac(a2-3)Gal(b1-3)GalNAc(b1-4)[Neu5Ac(a2-3)]Gal(b1-4)Glc
Summary of the method: as §1

[33] = target: Neu5Ac(a2-3)Gal(b1-4)[Fuc(a1-3)]GlcNAc(b1-3)Gal
Summary of the method: as §1

[34] = target: Neu5Ac(a2-3)[GalNAc(b1-4)]Gal(b1-3)GalNAc(b1-4)[Neu5Ac(a2-3)]Gal(b1-4)Glc
Summary of the method: as §1

[35] = target: Neu5Ac(a2-3)[GalNAc(b1-4)]Gal(b1-4)Glc
Summary of the method: as §1

[36] = target: Neu5Ac(a2-8)Neu5Ac(a2-3)[Gal(b1-3)GalNAc(b1-4)]Gal(b1-4)Glc
Summary of the method: as §1

[37] = target: Neu5Ac(b2-3)Gal(b1-4)Glc
Summary of the method: as §1

[38] = target: Rha(a1-6)Glc
Summary of the method: as §1

[39] = target: Gal(b1-3)GlcNAc(b1-3)Gal(b1-4)Glc
Summary of the method: as §1

[40] = target: Neu(a2-3)Gal6S(b1-4)[Fuc(a1-3)]GlcN(b1-3)Gal(b1-4)Glc
Summary of the method: as §1

[41] = target: Neu5Ac(a2-3)Gal(b1-4)[Fuc(a1-3)]GlcNAc(b1-3)Gal(b1-4)Glc
Summary of the method: as §1

[42] = target: Neu5Ac(a2-3)Gal6S(b1-4)[Fuc(a1-3)]GlcNAc(b1-3)Gal(b1-4)Glc
Summary of the method: as §1

[43] = target: Neu5Ac(a2-8)Neu5Ac(a2-8)Neu5Ac(a2-8)Neu5Ac(a2-8)Neu5Ac(a2-8)Neu5Ac(a2-8)Neu5Ac
Summary of the method: as §1

[44] = target: Neu5Ac(a2-8)Neu5Ac(a2-8)Neu5Ac(a2-8)Neu5Ac(a2-8)Neu5Ac(a2-8)Neu5Ac(a2-8)Neu5Ac(a2-8)Neu5Ac(a2-8)Neu5Ac
Summary of the method: as §1

[45] = target: Neu5Ac(a2-8)Neu5Ac(a2-8)Neu5Ac(a2-8)Neu5Ac(a2-8)Neu5Ac(a2-8)Neu5Ac(a2-8)Neu5Ac(a2-8)Neu5Ac(a2-8)Neu5Ac(a2-8)Neu5Ac(a2-8)Neu5Ac
Summary of the method: as §1

[46] = target: Neu5Ac9Ac(a2-6)Gal(b1-4)GlcNAc
Summary of the method: as §1

B1: MIC13 (Toxoplasma gondii), A0A125YWL1 (protein)
chain: IQLRQHRNGLGVEQSFVSEETDIVGGRISSLQAELDSYCHNRYKQLCDGGNKKFCDKTGVARYGTGIQSQQTAEWRCYFAEVLKPSGRKVQCVDDCGNYFPCLGVVDPNDTFHATAHNQILNFIKDGVEKHCSPFQMAGNNYCQGVLADTVARKDTGTASQKAKAWRCYKKDSLTYEARSICVDNCGGEIECPGGRSETSGELLSQHYTREKELQKVIESQSAPCHDACVATPINPPICADTESLLQSTKRSRAQRFIDDACQKLFNCHCKKDKKFCTTVVARKDRGRAGSQNDAEWRCYSLEELDFQKTNPSCIDECGNELPCQGAVPEESTHHITWTKLPSKIDEATQKFCTERQRAANDYCASEFADSLARYGPGAGDQTSQFRCIKKAAMRADAEGQCADSCKGTETCGGGRSRLDGPLSVDDVLNAHEGISEAMKSASTEC
With B1 as the binder, how does the “glycan array binding signal (z-score)” value [1] read?
Its value is -0.151.

What about the “glycan array binding signal (z-score)” value [2] of the same binder?
The value was -0.234.

And the “glycan array binding signal (z-score)” value [3]?
The value was -0.287.

And the “glycan array binding signal (z-score)” value [4]?
The value was -0.287.

What about the “glycan array binding signal (z-score)” value [5] of the same binder?
Its value is -0.243.

What about the “glycan array binding signal (z-score)” value [6] of the same binder?
The value was 0.435.

What about the “glycan array binding signal (z-score)” value [7] of the same binder?
Its value is 2.31.

What about the “glycan array binding signal (z-score)” value [8] of the same binder?
Its value is -0.287.

What about the “glycan array binding signal (z-score)” value [9] of the same binder?
Its value is 8.12.

And the “glycan array binding signal (z-score)” value [10]?
Its value is -0.038.

B2: MIC4-A5 (Toxoplasma gondii), Q9XZH7 (protein)
chain: SPDFHDEVECVHTGNIGSKAQTIGEVKRASSLSECRARCQAEKECSHYTYNVKSGLCYPKRGKPQFYKYLGDMTGSRTCDTS
Which “glycan array binding signal (z-score)” value [11] does the source give for B2 here?
Its value is 5.56.

What about the “glycan array binding signal (z-score)” value [12] of the same binder?
Its value is 5.3.

And the “glycan array binding signal (z-score)” value [1]?
The value was 4.89.

And the “glycan array binding signal (z-score)” value [13]?
Its value is 6.12.

And the “glycan array binding signal (z-score)” value [14]?
The value was 3.22.

What about the “glycan array binding signal (z-score)” value [15] of the same binder?
Its value is -0.248.

What about the “glycan array binding signal (z-score)” value [16] of the same binder?
The value was -0.306.

And the “glycan array binding signal (z-score)” value [17]?
Its value is -0.323.

What about the “glycan array binding signal (z-score)” value [18] of the same binder?
The value was -0.323.

What about the “glycan array binding signal (z-score)” value [19] of the same binder?
The value was -0.323.

And the “glycan array binding signal (z-score)” value [20]?
The value was -0.32.

What about the “glycan array binding signal (z-score)” value [21] of the same binder?
Its value is -0.323.

And the “glycan array binding signal (z-score)” value [22]?
The value was -0.323.

What about the “glycan array binding signal (z-score)” value [23] of the same binder?
Its value is -0.323.

What about the “glycan array binding signal (z-score)” value [24] of the same binder?
Its value is -0.323.

And the “glycan array binding signal (z-score)” value [25]?
Its value is -0.323.

What about the “glycan array binding signal (z-score)” value [26] of the same binder?
Its value is -0.323.

What about the “glycan array binding signal (z-score)” value [27] of the same binder?
Its value is -0.323.

What about the “glycan array binding signal (z-score)” value [28] of the same binder?
The value was -0.323.

What about the “glycan array binding signal (z-score)” value [29] of the same binder?
Its value is -0.323.

What about the “glycan array binding signal (z-score)” value [30] of the same binder?
The value was -0.323.

And the “glycan array binding signal (z-score)” value [31]?
Its value is -0.323.

And the “glycan array binding signal (z-score)” value [32]?
Its value is -0.191.

And the “glycan array binding signal (z-score)” value [33]?
Its value is -0.323.

And the “glycan array binding signal (z-score)” value [34]?
Its value is -0.323.

What about the “glycan array binding signal (z-score)” value [35] of the same binder?
Its value is -0.311.

And the “glycan array binding signal (z-score)” value [36]?
The value was 6.1.

What about the “glycan array binding signal (z-score)” value [37] of the same binder?
Its value is -0.32.

What about the “glycan array binding signal (z-score)” value [38] of the same binder?
Its value is -0.322.

B3: MIC1 (Neospora caninum), Q8WRS0 (protein)
chain: AGAKTYGEASQPSASARSLQGALDTWCQEVFKKLCDDGYSKMCIPANQVVARQGLGRKDQQKLVWRCYDSAAFLAEGDENNVLSCVDDCGVSIPCPGGVDRDNSTHATRHDELSQLIKEGVVRYCSGFQAAANSYCNKRYPGTVARKSKGFGHKEPVKWRCYKPESLLFSVFSECVSNCGTTWSCPGGRLGTATNLDKKHFTDESGILQALTSVPKACPVGLVCLPRDQNPPACLDDNGNVPE
Which results are given for B3?
glycan array binding signal (z-score) [12]: -0.344; glycan array binding signal (z-score) [39]: -0.441; glycan array binding signal (z-score) [2]: -0.422; glycan array binding signal (z-score) [40]: -0.441; glycan array binding signal (z-score) [41]: -0.359; glycan array binding signal (z-score) [6]: 0.848; glycan array binding signal (z-score) [42]: 6.08; glycan array binding signal (z-score) [7]: 4.92; glycan array binding signal (z-score) [43]: 0.538; glycan array binding signal (z-score) [44]: -0.166; glycan array binding signal (z-score) [45]: -0.291; glycan array binding signal (z-score) [46]: -0.428
